The supplement of paper PMC11383364

What follows are molecules tested on SUM149 (assay: percent difference in area under dose-response curve of relative cell number, RPMI vs HPLM; higher = drug relatively more effective in HPLM than RPMI (negative = less effective in HPLM)). Details: treatment time: 72 h; dose range: 10-point, 1 nM to 20 µM; media compared: RPMI vs HPLM.

Compound | percent difference in area under dose-response curve
C=CC(=O)Nc1cc(Nc2nccc(-c3cn(C)c4ccccc34)n2)c(OC)cc1N(C)CCN(C)C | 1.9%
O=C(O)C(=O)O.[NH-][C@@H]1CCCC[C@H]1[NH-].[Pt+2] [Oxaliplatin] | -2.44%
CN1CCN(c2ccc3nc(-c4c(N)c5c(F)cccc5[nH]c4=O)[nH]c3c2)CC1 [Dovitinib] | -0.391%
Cc1nc(N)sc1-c1ccnc(Nc2ccc(N3CCOCC3)cc2)n1 | 11%
CCN(CC)CCCCNc1ncc2cc(-c3cc(OC)cc(OC)c3)c(NC(=O)NC(C)(C)C)nc2n1 | 1.69%
CN1CCN(CCOc2cc(OC3CCOCC3)c3c(Nc4c(Cl)ccc5c4OCO5)ncnc3c2)CC1 [Saracatinib] | 14.3%
Nc1nccc(Oc2ccc(NC(=O)c3c[nH]cc(-c4ccc(F)cc4)c3=O)cc2F)c1Cl | -4.65%
COc1cc(F)c(F)c(Nc2ccc(I)cc2F)c1NS(=O)(=O)C1(C[C@H](O)CO)CC1 [Refametinib] | -9.94%
N#CCNC(=O)c1ccc(-c2ccnc(Nc3ccc(N4CCOCC4)cc3)n2)cc1 | 7.22%
O=C(O)c1ccc2c(c1)nc(Nc1cccc(Cl)c1)c1ccncc12 | 0.753%
Cc1ccc(C)c(Oc2ccncc2C(=O)N2CCN(C3CC3)c3ccccc32)c1 | -4.99%
CC(=O)O[C@@]12CO[C@@H]1C[C@H](O)[C@@]1(C)C(=O)[C@H](O)C3=C(C)[C@@H](OC(=O)[C@H](O)[C@@H](NC(=O)OC(C)(C)C)c4ccccc4)C[C@@](O)([C@@H](OC(=O)c4ccccc4)[C@H]21)C3(C)C [Docetaxel] | -42.7%
